Assay results from the supplement of paper PMC6555819.

tested on: RARg:RXRa (NR concentration 270 nM, RXRa partner concentration 90 nM); assay: PBM binding z-score (relative to random genomic background probes); higher = stronger binding; sequences stand for … in GC…GCGATTGACAGCGTAGAATGAAGG
Procedure, shortened: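 For binding z-scores, the reference was random background probes on custom Agilent 4×180K protein-binding microarrays. These arrays were incubated 1 h with ligand-free nuclear receptor dimers in PBS pH 7.4, 2% milk, 0.02% Triton X-100, 1 mM DTT, 0.2 mg/mL BSA and 0.4 mg/ml salmon testes DNA. Fluorescence was scanned after antibody detection of each partner (one per run) and regression-normalized.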

Row | Sequence | PBM binding z-score
1 | AGAACGAGGGCAAAGAGTTGATAGCACGGGTGGC | 1.3
2 | CAAACTAGGTCACGAAAGGTCTAAGTCGAATGAC | 5.04
3 | GATACAGGGTCAGCTAGCGGCCAGAGTATGGAAA | 6.02
4 | TCTTCTAGATCAACAGGAGGTTAAGAAAGATCGA | 0.984
5 | TCTCGGAGGACACGAAAGGTCACAGCTCGACATC | 6.11
6 | ACTATTAGTTGACTTACGGCAACCGATACGACGC | 0.528
7 | TCTATTTGGTCACGGAGGTCACACACGACGGGTA | 4.91
8 | TCTCGGAGGACACGACAGGTCAGAGCTCGACATC | 2.35
9 | TGAAAGAGGTTAAAGATCAGGGAACGTGGCGTCG | 2.9
10 | CAAACTAGGTTAAGGTCAAAGTCGGTTTGTGCCA | 5.11
11 | AATACAGGGTCATCGTAGGCGAGAGTACGCACAG | 5.58
12 | CTCGAAAGGTCGGGCTCAGGTGAGTATACCAAAC | 4.07
13 | ATCGAAAGGTCGACGAGGCGAGTATACACCGTTT | 4.06
14 | CCGACTGGGGCATAAGGTTTCCATAAGCCAGCCC | -0.272
15 | CCTAGCAGGCCAGGGTTACTCAAGCATTTCGCTT | -0.0642
16 | TTACCCAGGTGAAAGGTCGTTGATGCACGCCTTG | 3.48
17 | CGTACTAGGTCAAGGACAGTGAATCTCCGCACGC | 3.81
18 | ACTAGCAGGCCAAGTGTGGGTCACTCAAACAAAG | 2.53
19 | CCAGACAGGTGAAAGATAACTCAGTCTGGTACGC | 0.614
20 | CCTGTTAGGTCAATGGTCAGCTAAAGCAGCTCGC | 4.07
21 | AGTCAAAGTTCAGGACGTGGTAACGTAAAGCACG | 4.04
22 | CGTCCAAGGTCAGAGAGGTCAGAGAATGCCGAGT | 6.29
